Only some compounds are listed: those with a hit (about 1.5% of all), similar ones and a draw of the others.
IL2 activator – qHTS of IL-2 Activators; 360,000 tested, 0.065% active; IL-2 activation reporter assay, cell-based qHTS; stimulated with anti-CD3/CD4/CD28 beads; in transgenic mouse T cells; activation, % (series mostly up to about 46 µM); in the data active means activation above about 50%; inconclusive means mostly about 30% to 49%
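Unstimulated transgenic mouse T cells preincubated 60 min with compound, then stimulated with anti-CD3/anti-CD4-coated beads plus anti-CD28 for 18 h at 37 degrees C. IL-2 response read as EGFP and DsRed fluorescence by plate cytometry.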
gsp ag – qHTS for Agonist of gsp, the Etiologic Mutation Responsible for Fibrous Dysplasia/McCune-Albright Syndrome: qHTS; gsp mutant cells, cAMP HTRF, 30 min; 340,000 tested, 0.13% active; Potency, µM (highest dose often 76.9 µM), hits mostly activators; active means well fitted activation curve with a large enough effect; inconclusive means small, poorly fitted or top-dose-only effect, or another doubt; inactive means no such curve, though single readings can be large or run the other way; cell line not stated here;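 further: phosphodiesterase inhibitor Ro 20-1724 added with compounds to block cAMP breakdown; nearly all actives have a fitted effect of over 60% in size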
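Cells stably selected in G418 were plated at 2000/well, grown 16-24 hr, then given compounds in DMSO with the PDE inhibitor […] (300 uM solution added) for 30 min at 37C; cAMP was read by HTRF.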
IDH1 R132H inh – qHTS for Inhibitors of mutant isocitrate dehydrogenase 1 (IDH1): qHTS; IDH1-R132H enzyme, NADPH consumption, diaphorase/resazurin fluorescence; Potency, µM (titrated, usually from 76.6 µM), usual class: inhibitors; 390,000 tested, 0.093% active; further: nearly all actives have a fitted effect of over 65% in size
Target sequence (O75874 whole entry R132H, stated change not applied): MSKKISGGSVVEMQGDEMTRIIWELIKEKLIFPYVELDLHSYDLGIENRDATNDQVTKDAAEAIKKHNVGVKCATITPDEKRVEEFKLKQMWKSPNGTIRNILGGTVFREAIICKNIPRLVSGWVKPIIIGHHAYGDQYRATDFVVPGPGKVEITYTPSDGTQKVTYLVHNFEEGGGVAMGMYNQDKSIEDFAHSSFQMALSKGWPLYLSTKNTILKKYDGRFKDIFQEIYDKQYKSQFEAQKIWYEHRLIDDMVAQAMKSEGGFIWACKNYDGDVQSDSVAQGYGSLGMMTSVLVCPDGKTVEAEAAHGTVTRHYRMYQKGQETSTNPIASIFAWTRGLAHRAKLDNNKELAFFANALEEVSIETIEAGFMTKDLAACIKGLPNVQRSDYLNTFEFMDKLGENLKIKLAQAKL
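IDH1-R132H (0.5 ug/mL) preincubated 30 min with compound, then NADPH (0.016 mM) and alpha-KG (2 mM) added; 80 min at RT, pH 7.5. Remaining NADPH coupled via diaphorase/resazurin to fluorescence (540/590 nm); concentration-response curves normalized to no-enzyme control.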
gsp antag – qHTS for Antagonists of gsp, the Etiologic Mutation Responsible for Fibrous Dysplasia/McCune-Albright Syndrome: qHTS; gsp-mutant cells, cAMP HTRF, 30 min; Potency, µM (titrated, usually from 76.9 µM), actives largely listed as inhibitors; 340,000 tested, 0.4% active; AID 624288, 2012; calls by dose curve; cell line not stated here;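 further: intracellular cAMP measured with PDE inhibitor Ro 20-1724 present during compound exposure; nearly all actives have a fitted effect of over 65% in size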
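Measurement of cellular cAMP by homogeneous time-resolved fluorescence following a 30 min compound exposure at 37C. The PDE inhibitor […] was present throughout; the assay buffer was DPBS with 0.05% BSA and 0.005% Tween 20.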
BRCA1 expr act – qHTS Assay to Identify Small Molecule Activators of BRCA1 Expression | MCF7-BRCA1-FFLuc reporter, luminescence, 48 h; response scale: scaled: vehicle 0%, 10 µM genistein 100% | Potency, µM (series often up to 46.1 µM), actives largely listed as activators | 380,000 tested, 1.1% active | AID 624202, 2012; further: nearly all actives have a fitted effect of over 80% in size
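Activators of BRCA1 expression were detected as increased firefly luciferase luminescence in engineered MCF7 cells after 48 h compound incubation. Signals were scaled to genistein 10 microM as full activation.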
IDH1 autofl – qHTS for Inhibitors of mutant isocitrate dehydrogenase 1 (IDH1): Cherrypicks Autofluorescence Interference. Resorufin detection reagent fluorescence interference, cell-free. inhibition of signal, % at 51.2 µM. 750 tested, under 10 active. shares compounds with IDH1 R132H inh
WT IDH1 inh – qHTS for Inhibitors of mutant isocitrate dehydrogenase 1 (IDH1): Cherrypicks in WT IDH1; WT IDH1 enzyme, NADPH diaphorase/resazurin fluorescence; shares compounds with IDH1 R132H inh; 750 tested, 9% active; Potency, µM (titrated, usually from 115 µM), hits mostly inhibitors; further: nearly all actives have a fitted effect of over 55% in size
Target sequence (O75874 whole entry, looked up): as the sequence (O75874 whole entry R132H, stated change not applied) above, with H132R counted along it
mIDH1 confirm – qHTS for Inhibitors of mutant isocitrate dehydrogenase 1 (IDH1): Confirmation of Cherrypicks | 750 tested, 83% active | shares compounds with IDH1 R132H inh | IDH1 R132H enzyme, NADPH diaphorase/resazurin fluorescence | Potency, µM (highest dose often 76.6 µM), usual class: inhibitors | AID 624002, 2012; further: nearly all actives have a fitted effect of over 50% in size
Of the large screens only hits and unclear results are named; the others gave an inactive call (follow-up assays come after a bar, where shown). Unless noted, the call rests on the fitted dose curve; in most records, active means well fitted curve in the direction sought with a large enough effect; inconclusive means small, poorly fitted or top-dose-only effect, or another doubt; inactive means no such curve, though single readings can be large; an effect the other way counts as inactive or inconclusive.

O=C(N/N=C/c1ccccc1Cl)c1ccc(F)cc1	BRCA1 expr act inconclusive
CCOc1cc(C2NN=C(c3ccc(C)cc3)S2)ccc1O (configuration not stated)	gsp ag inconclusive, gsp antag inconclusive, BRCA1 expr act inconclusive
Brc1ccc2c(c1)C(c1cccs1)=NNC(c1cccnc1)=N2	IDH1 R132H inh 29.3µM | IDH1 autofl inactive | WT IDH1 inh inactive | mIDH1 confirm 22.4µM
Cn1cc(CNC(=O)c2cc(-c3ccccc3)nc3ccc(Br)cc23)cn1	none
Cc1cccc(C)c1Nc1n[nH]c(=S)s1	none (no result: gsp antag)
CN1C(=O)CC(N2CCC(c3nc4ccccc4s3)CC2)C1=O (configuration not stated)	none
Cc1ccc(NC2c3ncccc3C(=O)N2Cc2cccs2)cc1 (configuration not stated)	IDH1 R132H inh 52.1µM | IDH1 autofl inactive | WT IDH1 inh inactive | mIDH1 confirm inactive
O=C(c1ccncc1)N1N=C(c2ccc(Cl)cc2)CC1c1ccccc1O (configuration not stated)	IDH1 R132H inh 52.1µM | IDH1 autofl inactive | WT IDH1 inh inactive | mIDH1 confirm 35.5µM
CN(C(=O)CSc1nc(-c2ccc(C(C)(C)C)cc2)c(C#N)c(=O)[nH]1)C1CCCCC1	IDH1 R132H inh inconclusive, gsp antag inconclusive | IDH1 autofl inactive | WT IDH1 inh inconclusive | mIDH1 confirm 44.7µM
CC1=NOC(=O)/C1=C\c1ccc(-c2ccc(Br)cc2)o1	gsp ag 3.98µM, IDH1 R132H inh 20.7µM | IDH1 autofl inactive | WT IDH1 inh inconclusive | mIDH1 confirm 22.4µM
Fc1ccc(Nc2nc(NCc3ccco3)c3ccccc3n2)cc1	IDH1 R132H inh inconclusive | IDH1 autofl inactive | WT IDH1 inh inactive | mIDH1 confirm 28.2µM
CC1(C)CC(=O)C2=C(C1)N1C(=C(C#N)C2c2ccccc2Cl)N=C(N)c2ccccc21 (configuration not stated)	IDH1 R132H inh inconclusive | IDH1 autofl inactive | WT IDH1 inh inactive | mIDH1 confirm 15.8µM
COc1cccc(C(C(=O)NC2CCCCC2)N(C(=O)c2ccco2)c2ccccc2OC)c1 (configuration not stated)	IDH1 R132H inh inconclusive | IDH1 autofl inactive | WT IDH1 inh inactive | mIDH1 confirm inconclusive
COc1ccc(Cl)cc1S(=O)(=O)Nc1cccc(-c2ccc(N3CCCC3)nn2)c1	none (no result: IL2 activator, gsp ag, gsp antag, BRCA1 expr act)
O=C1CSC2(C(=O)N(Cc3ccccc3)c3ccccc32)N1c1ccc(Cl)cc1 (configuration not stated)	IDH1 R132H inh inconclusive (no result: IL2 activator, gsp ag, gsp antag, BRCA1 expr act) | IDH1 autofl inactive | WT IDH1 inh inactive | mIDH1 confirm 25.1µM
O=C(C=P(c1ccccc1)(c1ccccc1)c1ccccc1)c1ccccc1-c1ccccc1C(=O)C=P(c1ccccc1)(c1ccccc1)c1ccccc1	IDH1 R132H inh 23.3µM | IDH1 autofl inactive | WT IDH1 inh inconclusive | mIDH1 confirm 3.16µM
Cc1ccc(OCCCSc2nc(-c3ccc(C(C)(C)C)cc3)nc3cc(=O)[nH]n23)cc1C	IDH1 R132H inh 39.8µM (no result: IL2 activator, gsp ag, gsp antag, BRCA1 expr act) | IDH1 autofl inactive | WT IDH1 inh inconclusive | mIDH1 confirm 25.1µM
O=C1CCSC2(C(=O)N(Cc3ccc(F)cc3)c3ccccc32)N1c1cccc(F)c1 (configuration not stated)	IDH1 R132H inh 28.2µM (no result: IL2 activator, gsp ag, gsp antag, BRCA1 expr act) | IDH1 autofl inactive | WT IDH1 inh inactive | mIDH1 confirm inconclusive
Cc1cc(N2CCN(C)CC2)nc2ccc(NC(=O)Nc3ccccc3Br)cc12	none (no result: IL2 activator, gsp ag, gsp antag, BRCA1 expr act)
NNC(=O)CSc1c(-c2ccccc2)c2cc(Cl)ccc2[nH]c1=O	IDH1 R132H inh inconclusive | IDH1 autofl inactive | WT IDH1 inh inactive | mIDH1 confirm inactive
Cc1cccc(N2C(=O)CCSC23C(=O)N(Cc2ccc(F)cc2)c2ccccc23)c1 (configuration not stated)	IDH1 R132H inh inconclusive (no result: IL2 activator, gsp ag, gsp antag, BRCA1 expr act) | IDH1 autofl inactive | WT IDH1 inh inactive | mIDH1 confirm 20µM
CCn1c2ccccc2c2c3ncc4cccn4c3ccc21	IDH1 R132H inh inconclusive | IDH1 autofl inactive | WT IDH1 inh 44.7µM | mIDH1 confirm 14.1µM
COc1ccc(NC(=O)CSCC(=O)Nc2sccc2C#N)cc1	none
COc1ccc(-c2cc(C(=O)Nc3cccc(C(C)=O)c3)no2)cc1	gsp ag inconclusive
CN(C)c1ccc(/C=C/c2cccc3ccccc23)cc1	none (no result: IL2 activator, gsp ag, IDH1 R132H inh, gsp antag)
Cc1nc(NC(=O)C(C)(C)C)sc1C(=O)Cn1cc(CCCC#N)nn1	none (no result: gsp ag, IDH1 R132H inh, gsp antag)
COc1ccccc1C1CC(c2ccc(Br)cc2)=NN1C(=O)c1cccnc1 (configuration not stated)	IDH1 R132H inh 46.5µM | IDH1 autofl inactive | WT IDH1 inh inactive | mIDH1 confirm 22.4µM
OC[C@@H]1CN(CCNc2ccccc2)C[C@H](n2cnc3c(NCc4ccncc4)ncnc32)O1	none (no result: gsp ag, IDH1 R132H inh, gsp antag)
COc1ccc(N(C(=O)c2cnccn2)C(C(=O)NC2CCCCC2)c2ccccc2)cc1 (configuration not stated)	IDH1 R132H inh inconclusive | IDH1 autofl inactive | WT IDH1 inh inactive | mIDH1 confirm 35.5µM
CCOC(=O)N1CCN(S(=O)(=O)N2CCCC(C(=O)NCCc3ccc(C)cc3)C2)CC1 (configuration not stated)	gsp ag inconclusive
O=C1CCSC2(C(=O)N(Cc3ccc(F)cc3)c3ccccc32)N1c1ccc(F)c(F)c1 (configuration not stated)	IDH1 R132H inh 39.8µM (no result: IL2 activator, gsp ag, gsp antag, BRCA1 expr act) | IDH1 autofl inactive | WT IDH1 inh inactive | mIDH1 confirm 14.1µM
COc1ccc(N(C(=O)c2ccco2)C(C(=O)NC2CCCC2)c2ccccc2)cc1 (configuration not stated)	IDH1 R132H inh inconclusive | IDH1 autofl inactive | WT IDH1 inh inactive | mIDH1 confirm 39.8µM
CCOC(=O)c1ccc(NC(=O)CCc2nc(-c3ccccc3Cl)no2)cc1	gsp antag inconclusive

Screening results (PubChem)
